Results as given in the supplement of paper PMC12632987.

B1: uchl1_2_7538 (protein)
chain: KTRFVGVLVKITAKDEKTGKVYRARRTLIGTASGIPAMAEEVERLVLEFQERTGVPVRVEVHVYASDEETAELARREFERMAERLAEHGIEVTVTVTVVE
B2: uchl1_2_7539 (protein)
chain: KTKFVGALVEITAKDEKTGKVYRSRRTLIGTESAIEAMAKEIKELVLNFKEETGVPVEVKVTVYAENKETAEKMKKELEKMAKELAKEGIKVEIEVKLVE
B3: uchl1_2_7540 (protein)
chain: KSVFVGVLVTLRSYDEATGKEYVSRRTLIGTEDSIEALAEEVAELIRAFYEQTGVPVQADVTIVSSSREVAERLAEALRAREAELRAEGVDVTLTITVRV
B4: uchl1_2_7541 (protein)
chain: KTKFIGVLVTLTSYDAATGRTYRARRTLIGTESGIEAMAAEVAELVRTFHDATGQPVAVDVRIVSSDEAVAEALEAALKAAEAALKAEGVDVTLTITKDV
B5: uchl1_2_7542 (protein)
chain: KPKFIGLKVTLTSYDEKTGKTYKATRTLIGTESGIEAMAKEVGELVRTFYDATGVPVKVDVTIVSSDEEVAKKLEEALRKMEEELKKEGVPVELNIKKEV
B6: uchl1_2_7543 (protein)
chain: KPVFVGVLLELEARDEATGRVYRARRTLIGTEDGIEAMAEEVRRLVREFWEATGVPVRARVTIVSTREEVAERLRRALEAAHEELRAEGIDVTLEITVRV
B7: uchl1_2_7544 (protein)
chain: KTKFVGVKVTLTSYDEKTGKEYKSTHTLIGTEEAVEAMAKEIAELIRTFYDATGVPVKVDVTIYSSSEEVAEKLEKELKKEVEKLKKEGIDVTLTITKKV
B8: uchl1_2_7545 (protein)
chain: KTKFVGVLVTLRSYDPETGREYVSRRTLIGTEEAVEAMAEEIAELIRRFHDRTGVPVDVDVTIYSSSKEVAEELKKKLEEEVKKLKAEGIDVTLTVTLKV
B9: uchl1_2_7546 (protein)
chain: KTQFVGALVKMEAYDEETGKTYKSTRTLIGTADAIEKMAEEIYELALNFKDTVGVPVKVKVDVVVASEETKKKAEAALKKMKEKLKKEGIEVEVKVTVVE
B10: uchl1_2_7547 (protein)
chain: KTEFVGVLVTITSVNPETGETFVARRTLIGTASSIEAMAKEIKELALAFKADTKGDTTVDVEVVVSSKEVAEKAKKALEELKKELEAEGIKFNYKITVVE
B11: uchl1_2_7548 (protein)
chain: KAEFVGALVTITSTNPETGEVRVARRTLIGLASDIDALMEEIERLVLDFQADTGGATRVRIRIVVSSEEVAERARAAAEEMKARLAAEGIEVEVEIEVVE
B12: uchl1_2_7549 (protein)
chain: EPQFVGVLVTVTSTNPETGKVYKSRRNFIGTADAIPALFKEVLEYVLTFKEANGGKTKVKLEIVVSTKEVAEKAKKEAEKLKKELAKEGIEAEVKITVVE
B13: uchl1_2_7550 (protein)
chain: EPRFVGVLVTVTSTNPETGEVFRSRRNFIGTADAVAAMMAEVEEYVLRFKEVNGGAVAVDLHVVVSTEEDAARARAEAAKLAARLAAEGITATVTVTVVE
B14: uchl1_2_7551 (protein)
chain: KSVFVGVLVTIRATDAATGETLVSRRTLIGTESSIKKLAEEVKELVLEFKARTGGPVEVDITVYSSKEEVAKKAKEEFEKLKKELAAEGVTANVNVILSK
B15: uchl1_2_7552 (protein)
chain: KTQFVGVLVTITSTNPETGEVKTVRKTLIGTEEGIEAMAKEILEMALEFKEQTKGPVEVKVEVVVSTEETAKKMEEELKKLEEELKKEGIKVEVEVKVVK
B16: uchl1_2_7553 (protein)
chain: KTKFVGVLVTIRAVNPETGKEYRSRRTLIGTADAIEALAEEVYELVLRFKEATGAPVEVDVRVYVSDEETAERAREAFKKLEERLKAEGVKARVEVTVVK
B17: uchl1_2_7554 (protein)
chain: ETKFVGVLVEIESVNPETGKEYKSRRTLIGTASAIEKLAEEVLELVRTFKEKTKAPVKVKVTVYVSDEETAKKAEKEFKKLEEELKKEGVEVEVEVIVVK
B18: uchl1_2_7555 (protein)
chain: ASQFVGVLVTITAKDEKTGKTYVSRRTLIGTAESIEKMVEEIKELVLRFKDITKAPVEVKIEVYVSTEETAERMEKELEKLKEELEKKGVKVEIEVHVVE
B19: uchl1_2_7556 (protein)
chain: KTVFVGVAIDLTSTNPETGEVFRSRRTLIGTASAIEAMAEEVRELILRFREETGGPVEVRILVVSSDEAVARRLVALLEAMAAELAAEGVTVTVTRRVLK
B20: uchl1_2_7557 (protein)
chain: KSEFVGVLVTITARDEETGEVKVARRTFIGLAEDIEKLVEEIKKLVLEFKAQYNVPVEVDIKAVVSSEETAEKLKKELEKMKKELEKEGITVNIEVEVVE
B21: uchl1_2_7558 (protein)
chain: KSEFVGVKVTITAEDPETGKVYVAKRTFIGLASDIEKLVEEVKKLVLEFKADKKVPVKVKIEAVVSSEETAERLKKELEKMKKELAKEGIEVEITVKVVK
B22: uchl1_2_7559 (protein)
chain: KTKFVGVLVKVEAVDEKTGKVKKARRTFIGTEENIEKLVEEIEKYVLEFQKEHGKDVKVKIHGVVSDEETAEKLKKKLEEMKKRLEKEGIKVEIEVTVAK
B23: uchl1_2_7560 (protein)
chain: KTQFVGVRVDITSLNPETGEVFRARRTLIGTEDSLEAMLEEVRRLVLDFKEQYGGETRVEIRITVSTEETGERAKRLAEELKEELEKEGIEVEVEVEVAK
B24: uchl1_2_7562 (protein)
chain: KPVFIGVLVTLTAEDKETGKTYRSRRTLIFTESAIEALAEEIKELALNFRDTVGVPVKVEIKVFSTDEAVVERTVAILEKMAEELAKEGIEVTITGEVVK
B25: uchl1_2_7563 (protein)
chain: ETVFVGVLVTLTAENAETGETFRSRRTYIFTESAIDALVAEIERDALAFREQTGVPVTVDIHIVSTDEAVVRRLEAALRAMAERLAAHGITVNISSTVVR
B26: uchl1_2_7564 (protein)
chain: KTIFIGVLVELIAEDEETGKVYRSRHTYIFTESAIDALVEQIKEDALAFKEQTGVPVRVRIHIVSTNEEVVKKLKEKLEEMAEELKKEGIEVEISYTVVK
B27: uchl1_2_7565 (protein)
chain: ETIFIGVLVTLTSRDEATGKVYRSRRTLIFTESAIDALVEEIKEDALAFKAQTGVPVTVNIHIVSTNEEVVEKLKKKLEEMAKELAKEGITVNISYTVVK
B28: uchl1_2_7566 (protein)
chain: ETVFVGVKVTLTSYDEKTGKTYKSTRTLIFTESSIDAAVEEIRELALSFREQVGVPVKVEIHIVSTREEVLERLKEKLEEMAEELKEEGIEVEISGEVVK
B29: uchl1_2_7567 (protein)
chain: KPVFIGVKLTLTSKDEKTGKTYKSTHTLIFTESAIDKLVEEIERLALEFQKATGVPVTANIEVYSTDKEVLEKLMKKLKEMAKRLAKEGIKVNIEGKLVE
B30: uchl1_2_7568 (protein)
chain: KTVFVGVKVTLTSENKETGKTYKSTHTLIFTESAIEKLVEEIERLALEFKDATGVPVKVDIEVYSTDEEVLKKLMKELKKMAERLKKEGIEVNITGTLVK
B31: uchl1_2_7569 (protein)
chain: KTVFVGVKVTLEAYDEKTGKRYRSRHTLIFTEDSIEALAKEIKELALDFQKDVGVPVTVNIEVYSTDEAVVKKTMAVLEKMAKELAKEGIKVNITGTVVK
B32: uchl1_2_7570 (protein)
chain: KTVFVGVLVTLTSKDAKTGKTYKSRRTYIFTESSIEALAKEIKEDALAFQKDVGVPVTVDIKIYSTKEEVVKKTKAVLEKMAEELAKEGIKVNITGTVVK

Target: UCHL1, P09936
Test: median log2 fold change of GCK-ALFA target abundance (FLAG IP / Myc IP barcode read proportion) (log2 ratio); each designed protein is fused to an ALFA-tag nanobody in HEK293 cells to bring the named protein to FLAG-tagged glucokinase (GCK); Myc marks an untargeted standard; higher = target protein stabilised (more abundant)
Details: target protein: 3xFLAG-MCP-GCK-ALFA reporter; HEK293 landing pad (RPLP)
In short: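 Binders fused to an ALFA nanobody were recombined as a library into HEK293 landing-pad cells, which were induced with 2 μg mL^−1 doxycycline and then transfected to express a FLAG-tagged target and a Myc-tagged standard. After 48 h, circular RNA barcodes recovered by anti-FLAG and anti-Myc immunoprecipitation of lysates were reverse transcribed, amplified and sequenced. Each binder's target abundance is the median log2 ratio of FLAG to Myc barcode read proportions, from barcodes present at ≥10^−7 in both replicates, binders carrying ≥3 barcodes per replicate, a 10^−6 pseudocount and pooled replicates.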

Chain of UCHL1, P09936 (P09936 whole entry, looked up, the tested form may be a part): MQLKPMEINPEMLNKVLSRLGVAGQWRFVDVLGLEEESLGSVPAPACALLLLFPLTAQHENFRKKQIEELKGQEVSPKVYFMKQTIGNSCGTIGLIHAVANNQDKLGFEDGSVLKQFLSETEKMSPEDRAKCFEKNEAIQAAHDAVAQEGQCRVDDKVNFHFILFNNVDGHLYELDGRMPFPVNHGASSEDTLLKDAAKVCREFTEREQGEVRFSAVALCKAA

Row | Binder | median log2 fold change
1 | B1 | -0.55
2 | B2 | -0.811
3 | B3 | -0.377
4 | B4 | -0.304
5 | B5 | -0.0683
6 | B6 | 0.327
7 | B7 | -0.358
8 | B8 | 0.0138
9 | B9 | -1.13
10 | B10 | -0.0935
11 | B11 | -0.489
12 | B12 | -0.1
13 | B13 | -0.0947
14 | B14 | -0.159
15 | B15 | 0.325
16 | B16 | -0.615

Row | Binder | median log2 fold change
17 | B17 | -0.73
18 | B18 | -0.856
19 | B19 | -0.249
20 | B20 | -0.214
21 | B21 | -0.285
22 | B22 | -0.255
23 | B23 | 0.0724
24 | B24 | -1.04
25 | B25 | -0.142
26 | B26 | -0.635
27 | B27 | -0.661
28 | B28 | -0.335
29 | B29 | -0.668
30 | B30 | -0.4
31 | B31 | -1.14
32 | B32 | -0.683
